# Assay results as given in PubChem BioAssay AID485317 (Broad Institute, 2010).
# The whole screen tested about 290,000 compounds, of which about 11,000 (3.8%) were called active. The sample holds actives, similar compounds and a random draw of the others, so the mix is not that of the screen. A number with no mark means an inactive call.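 The calls were made as follows: active = mean replicate inhibition above about 79%, with every replicate also reaching it (limit read from the data); inconclusive = only one of the two criteria met; inactive = mean below limit and not every replicate reaching it.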
# Target: FAD-linked sulfhydryl oxidase ALR (Homo sapiens) (UniProt P55789)
# Sequence (P55789 whole entry, looked up): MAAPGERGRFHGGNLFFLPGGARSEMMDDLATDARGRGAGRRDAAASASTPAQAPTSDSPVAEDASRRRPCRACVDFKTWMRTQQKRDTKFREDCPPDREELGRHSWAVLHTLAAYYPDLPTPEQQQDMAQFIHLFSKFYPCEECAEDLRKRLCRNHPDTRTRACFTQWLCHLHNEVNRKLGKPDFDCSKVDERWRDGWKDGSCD
# Experiment: inhibitors of human ALR sulfhydryl oxidase, primary screen, biochemical, H2O2 detection, HRP-luminol luminescence, single point (AID 485317)
# Conditions: purified ALR, DTT oxidation, hits give high values, concentration not given here
row,SMILES,inhibition
1,Cc1ccc(-c2cc(C(=O)N3CCc4ccccc4C3)no2)cc1,-5.44%
2,O=[N+]([O-])c1ccc(S(=O)(=O)Nc2cccc(-c3ccc(N4CCCC4)nn3)c2)cc1,0.216%
3,Cc1ccc(-c2c3c(=O)n(C)c(=O)n(C)c3cn2-n2cnnc2)cc1,97.2% (active)
4,Cc1c(C(C)CCCO)oc(=O)c2c1Oc1c(C)c(C(C)C[C@@H](C)O)oc(=O)c1C2 (stereo partly specified),-3.12%
5,COc1ccccc1C(=O)Nc1nc2nc(-c3ccccc3)cc(=O)n2[nH]1,97.8% (active)
6,Cc1ccc(C(=O)Nc2ccccc2-c2ccccc2)cc1S(=O)(=O)Nc1ccccc1,-2.08%
7,CO[C@@H]1[C@@H](OC(N)=O)[C@@H](O)C(Oc2ccc3c(O)c(NC(=O)c4ccc(O)c(CC=C(C)C)c4)c(=O)oc3c2C)OC1(C)C (stereo partly specified),1.83%
8,CSCCC(NC(=O)COc1ccccc1)C(=O)OCCOc1ccc(F)cc1 (stereo unspecified),-0.0039%
9,C[C@H](NC(=O)c1[nH]cnc1C(=O)Nc1nccs1)c1ccccc1,-11.7%
10,Cc1ccc(CS(=O)Cc2ccc(C(=O)N3CCOCC3)o2)cc1 (stereo unspecified),-2.5%
11,COc1ccc(Br)cc1/C=N/NC(=O)c1cccc(S(=O)(=O)N2CCOCC2)c1,-1.11%
12,COc1ccc(-c2nnc(SCC(=O)c3ccco3)n2-c2ccccc2)cc1,-5.92%
13,O=C(COC(=O)C1CC2CCCC(C1)C2=O)NC(=O)c1ccccc1 (stereo unspecified),1.09%
14,Cc1cc(Nc2ccc(Br)cc2)nc2ccccc12,-3.49%
15,CC(C)(C)c1ccc(C(=O)NCc2ccco2)cc1,1.34%
16,COc1ccc(Br)cc1/C=N/n1c(C)nnc1C,-4.68%
17,CCC[C@H]1CCCC/C=C\CCCC(=O)OCCN1C(=O)OC(C)(C)C,-2.32%
18,COc1ccc(C(=O)Nc2cccc(NC(=O)c3ccc(OC)cc3OC)n2)c(OC)c1,-5.93%
19,Cc1cc(=O)[nH]c(SCC(N)=O)c1C#N,-1.22%
20,O=c1nc(N/N=C/c2ccco2)cn[nH]1,-0.901%
21,COC(=O)c1c(NC(=O)C2CC(C)=C(C)CC2C(=O)O)sc2c1CCCCC2 (stereo unspecified),94.2% (active)
22,COc1ccc2sc(-c3ccc(S(C)(=O)=O)cc3)c(C#Cc3cncn3C)c2c1,1.35%
23,O=C(CCc1nc(-c2ccccc2)no1)Nc1cccc(C(=O)NC2CC2)c1,28.1%

row,SMILES,inhibition
1,O=C(NCCc1ccco1)c1ccc(OCc2cn3ccccc3n2)cc1,-0.605%
2,CC(C)(C)OC(=O)CNC(=O)c1[nH]cnc1C(=O)N[C@@H](CCCCN)C(=O)OC(C)(C)C,2.52%
3,CCOC(=O)c1ccc(NC2Nc3cc(C)nn3S2)cc1 (stereo unspecified),-10.5%
4,CC(NCC(=O)Nc1ccccc1C(=O)NC1CC1)c1ccccc1Cl (stereo unspecified),-6.65%
5,CC(=O)Nc1ccc(S(=O)(=O)Nc2ccc(N3CCCCC3)cc2)cc1,99.4% (active)
6,Cc1ccc(C2(C)NC(=O)N(CC(=O)N3CC(=O)Nc4ccccc43)C2=O)cc1 (stereo unspecified),0.292%
7,CCC(C)c1ccccc1N1CC(C(=O)N2CCN(S(=O)(=O)c3ccc(F)cc3)CC2)CC1=O (stereo unspecified),1.3%
8,O=C1C=C(c2ccccc2)CCC1,0.158%
9,COc1ccc(-c2csc(Nc3ccccn3)n2)cc1,32.2%
10,Cc1cc(C)c(C)c(S(=O)(=O)N2CCN(C(=O)c3ccc4c(=O)n5c(nc4c3)CCC5)CC2)c1C,-2.44%
11,O=C(CN1C(=O)CSC1=O)N1CCCC(Nc2ccc(F)cc2)C1 (stereo unspecified),99.1% (active)
12,O=C1c2ccccc2NC(c2ccc(-c3cccc(Cl)c3)o2)N1O (stereo unspecified),95.9% (active)
13,CCOC(=O)c1cccc(NC(=O)c2ccc(F)cc2F)c1,6.05%
14,COc1ccc(C)cc1NC(=O)c1cc(-c2ccccc2)nc2c1cnn2C(C)C,-1.17%
15,Cc1ccc(S(=O)(=O)Nc2nc(CN3CCOCC3)nc3sc(C)c(C)c23)cc1,-1.38%
16,CC(=NCc1ccco1)c1c(C(F)(F)F)[nH]n(-c2nc3ccccc3s2)c1=O,92.1% (active)
17,CC(C)n1c(COc2ccccc2)nc2ccccc21,14.1%
18,Cc1cc(=O)oc2cc(NC(=O)C(C)Oc3ccccc3)ccc12 (stereo unspecified),-2.52%
19,O=C1CCC/C=C/C[C@@H](CC(=O)N(CCO)Cc2ccccc2)C(=O)NC[C@H](c2ccccc2)O1,0.972%
20,COc1ccc(NC(=O)CSc2nncc(=O)n2N)cc1OC,87% (active)
21,COc1ccc(OCCCC(=O)Nc2cccc(S(=O)(=O)N3CCCCCC3)c2)cc1,-4.87%
22,CCN(CC(=O)Nc1ccccc1C(F)(F)F)C(=O)C1CCN(C(=O)Nc2ccccc2)CC1,8.41%
23,Cc1cc(C(=O)OCC(=O)Nc2nccs2)c2ccccc2n1,-1.42%

row,SMILES,inhibition
1,Cc1nc(C)c(-c2csc(NCCc3ccccc3)n2)s1,24%
2,O=C(Cn1c(=O)sc2ccccc21)Nc1nc2c(s1)CCCC2,42.4%
3,COC(=O)C1CCN(C(=O)COC(=O)c2cc(S(=O)(=O)N3CCOCC3)ccc2C)CC1,-15.3%
4,CSc1ccc(S(=O)(=O)NCC(=O)OCC(=O)NC2(C#N)CCCCC2)cc1[N+](=O)[O-],-5.06%
5,Cc1ccc(NC(=O)CSc2nn3c(=O)c(C)nnc3s2)cc1Cl,98.9% (active)
6,CC(NC(=O)COC(=O)CCC(=O)c1ccc(Cl)cc1)c1ccccc1 (stereo unspecified),-2.75%
7,CS(=O)(=O)Nc1ccccc1C(=O)OCC(=O)NC1CC1,-5.36%
8,COC(=O)CNS(=O)(=O)c1ccc(Cc2ccc(S(=O)(=O)NCC(=O)OC)cc2)cc1,99.2% (active)
9,C=CCC[C@H](Cc1ccc(F)cc1)C(=O)OC[C@@H](NC(=O)[C@@H](CC=C)CC(=O)N[C@H](CO)Cc1ccccc1)C(C)(C)C,2.91%
10,Cc1ccc(NNC(=O)C2CCC2)cc1C,98.5% (active)
11,Cc1noc(NS(=O)(=O)c2ccc(N/C=C/C(=O)c3ccccc3)cc2)c1C,85.4% (active)
12,COC(=O)CN1C(=S)N(c2ccccc2)C(=O)C1CC(=O)Nc1ccc(Cl)cc1 (stereo unspecified),1.89%
13,Cc1cc(C(=O)NNC(=O)c2ccccc2O)c(C)o1,1.52%
14,CC(C)NC(=O)Nc1cccc2c1O[C@@H](CN(C)S(=O)(=O)c1ccc(F)cc1)[C@@H](C)CN([C@H](C)CO)C2=O,-3.22%
15,C=CC[C@@H](CC(=O)N[C@@H](CO)Cc1ccccc1)C(=O)N[C@H](COC(=O)[C@H](CC=C)CC(=O)OC(C)(C)C)Cc1ccccc1,0.393%
16,CCOc1ccc(S(=O)(=O)Nc2cccc(C(=O)NCC3(N4CCCCC4)CCCCC3)c2)cc1,-4.42%
17,CC(=O)c1c(C)[nH]c(C(=O)COC(=O)c2cccs2)c1C,-7.6%
18,CCOc1ccc(C(=O)CCC(=O)NC2=NCCS2)cc1,2.64%
19,COc1ccc(C(=O)Nc2cc(S(=O)(=O)N3CCCC3)ccc2Cl)cc1,0.959%
20,CSc1nsc(NC(=O)Nc2ccccc2)n1,4.37%
21,Cc1nc(SCc2ccc(F)cc2)c([N+](=O)[O-])[nH]1,1.42%
22,CCN(CC)CCCNC(=O)c1ccc2c(=O)n(Cc3ccc4c(c3)OCO4)c(=S)[nH]c2c1,95% (active)
23,Cn1c(CNC(=O)c2ccccc2F)nnc1SCc1ccc(F)cc1,-2.09%

row,SMILES,inhibition
1,CCn1c(SCC(=O)Nc2cc(C)c(Cl)cc2OC)nnc1-c1ccco1,98.5% (active)
2,CC1=NNC(=O)C1CCC(=O)N/N=C\c1ccc(Cl)c(Cl)c1 (stereo unspecified),56.7%
3,CC(C)(C)Nc1c(-c2cccs2)nc2ccccn12,98.7% (active)
4,O=C(COC(=O)c1ncc(Cl)c(Cl)c1Cl)NNC(=O)c1ccccc1,8.83%
5,O=C(O)c1ccc2c(c1)C(=O)N(c1ccc(/C=C/C(=O)c3ccccc3)cc1)C2=O,50.4%
6,O=C(CNC(=O)c1cccnc1)N/N=C/c1cc(Br)c(O)c(Br)c1,43.1%
7,O=C(COc1ccccc1Cl)N1N=C(c2cccs2)CC1c1ccco1 (stereo unspecified),12.6%
8,COc1ccc(COC(=O)N/N=C(\C)CC(=O)Nc2ccc(Cl)cc2)cc1,-4.07%
9,C=CCn1c(SCC(=O)Nc2ccc(NC(C)=O)cc2)nc2sc(C)c(C)c2c1=O,-2.72%
10,CCN(CC(=O)Nc1ccc(OC)cc1)C(=O)CSCc1ccc(C)cc1,-1.67%
11,O=C(C[C@H]1C/C=C\C[C@@H](NC(=O)OCC2c3ccccc3-c3ccccc32)C(=O)O[C@@H](c2ccccc2)CNC1=O)N[C@H](CO)Cc1ccccc1,0.728%
12,CC(C)(C)C(=O)CN1C2=NCCN2c2ccccc21,93.6% (active)
13,COc1ccc(CCNC(=O)C(=O)NCC2CCCN2S(=O)(=O)c2cccs2)cc1OC (stereo unspecified),-2.42%
14,Cc1ccc(CNC(=O)CC(NC(=O)c2ccccc2)c2ccccc2)cc1 (stereo unspecified),1.43%
15,CC(C)c1ccc(NC(=O)C2CCCN(S(=O)(=O)c3cccnc3)C2)cc1 (stereo unspecified),1.01%
16,COc1ccc(N2CCN(C(=O)/C(C#N)=C/c3ccccc3)CC2)cc1,33.6%
17,Cc1cc(C(=O)OCC(=O)N2C(C)CCCC2C)c2ccccc2n1 (stereo unspecified),-5.22%
18,CCCc1nnc(NC(=O)CN2C(=O)c3ccccc3S2(=O)=O)s1,1.19%
19,CN1CCN(c2nc(Nc3ccc(O)cc3)nc3ccccc23)CC1,98.9% (active)
20,O=C(CSc1ccc(-c2ccco2)nn1)Nc1cccc(F)c1,-14%
21,CCNc1nc(N)nc(-c2cc(Cl)ccc2OC)n1,4.24%
22,O=[N+]([O-])c1ccccc1/C=C/CN1CCC(O)CC1,-20.9%
